Laboratory results from PubChem BioAssay (EPA / NIEHS).
Records with an inconclusive call do not appear. The source made the active and inactive calls. The calls were made as follows: active = hit-call score of the fitted dose curve at least 0.9, where 1 is the maximum; inconclusive = response in the unintended direction; inactive = score below 0.9.

The compounds below were run on glucuronosyltransferase (UGT1A1), UGT1A1 (gene 54658) (assay: CLD_UGT1A1_6hr: CellzDirect (CLD) Gene Expression Assay for glucuronosyltransferase (UGT1A1) at 6 hours (AID 2283672)).
Protocol: CLD_6hr is a cell-based, multiplexed-readout assay that uses hepatocyte, a human liver primary cell, with measurements taken at 6 hours after chemical dosing in a 96-well plate.CLD_UGT1A1_6hr is one of 16 assay component(s) measured or calculated from the CLD_6hr assay. It is designed to make measurements of mRNA induction, a form of inducible reporter, as detected with chemiluminescence signals by Quantitative Nuclease Protection Assay (qNPA) technology.Data from the assay component CLD_UGT1A1_6hr was analyzed at the endpoint, CLD_UGT1A1_6hr, in the positive analysis fitting direction relative to DMSO as the negative control and baseline of activity. Using a type of inducible reporter, gain-of-signal activity can be used to understand changes in the reporter gene as they relate to the gene UGT1A1. Furthermore, this assay endpoint can be referred to as a primary readout. To generalize the intended target to other relatable targets, this assay endpoint is annotated to the transferase intended target family, where subfamily is glucuronosyltransferase.
Human hepatocyte cultures were treated daily for two consecutive days with fresh dosing solutions containing appropriate concentrations of the 320 ToxCast chemicals (chemical identities were blinded to CellzDirect and other ToxCast collaborators), vehicle control (0.2% DMSO), and positive control inducers as summarized in Table 1. Due to the large number of treatment groups and chemicals examined, the ToxCast chemicals were divided into two groups (spanning two independent cultures of hepatocytes from separate donor preparations (Hu778: ToxCast plates 1 and 2; Hu776: ToxCast plates 3 and 4). Each preparation of human hepatocyte cultures was treated with respective vehicle control, medium only control, set of six positive controls/reference chemicals for the five hepatic receptor pathways, and a subset of eight of the ToxCast chemicals (indoxacarb, pyrithiobac-sodium, norflurazon, cyhalofop-butyl, methomyl, thiram, acetochlor, and propiconazole). These replicate data, coupled with internal replicates designed within the blinded ToxCast chemical library, provided additional data to evaluate interindividual differences between hepatocyte preparations and their potential impact on chemical profiles.Cell morphology and integrity were evaluated using phase-contrast microscopy as an indicator of hepatocyte cell health (Tyson & Green, 1987). Cultures for each treatment group (i.e., media, vehicle [0.2% DMSO], positive control inducers [multiple concentrations], and the ToxCast chemicals [multiple concentrations]) were observed and cell morphology was assessed relative to vehicle control cultures at each harvest time point (0, 6, 24, or 48 h). […] Images were evaluated at the conclusion of the study to assess changes in cell integrity and account for the effects of chemical exposure on uncharacteristic changes in concentration-dependent gene expression profiles. The results from these determinations of apparent cytotoxicity were annotated (yes/no) alongside the corresponding qNPA data for reference.At the conclusion of each treatment period, hepatocyte cultures (96-well) were washed with 1 volume of HBSS, lysed by addition of 25 ul ArrayPlate lysis buffer (HTG, Tucson, AZ), and 70 ul/well of Denaturation Oil, denatured by incubation at 95C for 10 min, and frozen at approximately -70C until analysis by nuclease protection assay (qNPA) (Roberts et al., 2007). For qNPA analysis, cell lysates were thawed at 50C for approximately 30 min, qNPA probes were added, and samples were incubated at 95C for 10 min to begin the detection process by denaturing the target RNA, dissociating the duplexes and secondary structure hybridization. At the conclusion of the hybridization period, S1 nuclease reagent was added to each sample to digest all nonprotected nucleotides at 50C for 60-90 min. […]

Structure (SMILES) | outcome
CC(Oc1ccc(Cl)cc1Cl)C(=O)O (stereo not given) | inactive
Cc1cc(Cl)ccc1OCC(=O)O | inactive
CCOP(=S)(OCC)SCn1c(=O)oc2cc(Cl)ccc21 | inactive
CCNc1nc(Cl)nc(NC(C)C)n1 | inactive
COc1ccc(C(c2ccc(OC)cc2)C(Cl)(Cl)Cl)cc1 | inactive
CNC(=S)S | inactive
COc1nc(NC(C)C)nc(NC(C)C)n1 | inactive
C=CC1(C)OC(=O)N(c2cc(Cl)cc(Cl)c2)C1=O (stereo not given) | inactive
N#CC(CCc1ccc(Cl)cc1)(Cn1cncn1)c1ccccc1 (stereo not given) | inactive
CCNc1nc(Cl)nc(NCC)n1 | inactive
Fc1ccc(Oc2ccnc3cc(Cl)cc(Cl)c23)cc1 | inactive
COC(=O)C=C(C)OP(=O)(OC)OC | inactive
CCCC1COC(Cn2cncn2)(c2ccc(Cl)cc2Cl)O1 (stereo not given) | inactive
CC1COC(Cn2cncn2)(c2ccc(Oc3ccc(Cl)cc3)cc2Cl)O1 (stereo not given) | inactive
C#CCOS(=O)OC1CCCCC1Oc1ccc(C(C)(C)C)cc1 (stereo not given) | inactive
O=C(O)c1nc(Cl)ccc1Cl | inactive
Cc1c(F)c(F)c(COC(=O)C2C(/C=C(\Cl)C(F)(F)F)C2(C)C)c(F)c1F (stereo not given) | inactive
COP(=S)(OC)Oc1nc(Cl)c(Cl)cc1Cl | inactive
CCCCC(CC)COC(=O)c1ccccc1C(=O)OCC(CC)CCCC (stereo not given) | inactive
CC(C)Oc1cc(-n2nc(C(C)(C)C)oc2=O)c(Cl)cc1Cl | inactive

Structure (SMILES) | outcome
COc1cnc(OC)n2nc(NS(=O)(=O)c3c(OCC(F)F)cccc3C(F)(F)F)nc12 | inactive
CC(C)C1(C)N=C(c2nc3ccccc3cc2C(=O)O)NC1=O (stereo not given) | inactive
CON(C)C(=O)Nc1ccc(Cl)c(Cl)c1 | inactive
O=C(Nc1ccccc1)Nc1ccnc(Cl)c1 | inactive
N#Cc1nn(-c2c(Cl)cc(C(F)(F)F)cc2Cl)c(N)c1S(=O)C(F)(F)F (stereo not given) | inactive
CCON=C(CC)C1=C(O)CC(c2c(C)cc(C)cc2C)CC1=O (stereo not given) | inactive
CCCN(CCC)c1c([N+](=O)[O-])cc(S(N)(=O)=O)cc1[N+](=O)[O-] | inactive
CCCCNC(=O)OCC#CI | inactive
CC1=C(C(=O)Nc2ccccc2)SCCO1 | inactive
COC(=O)c1ccccc1C(=O)OC | inactive
COc1nc(C)nc(NC(=O)NS(=O)(=O)c2ccccc2CCC(F)(F)F)n1 | inactive
CNC(=O)ON=CC(C)(C)SC | inactive
OC(c1ccc(Cl)cc1)(c1cncnc1)c1ccccc1Cl (stereo not given) | inactive
CCc1nn(C)c(C(=O)NCc2ccc(C(C)(C)C)cc2)c1Cl | inactive
CCOC(=O)CC(SP(=S)(OC)OC)C(=O)OCC (stereo not given) | inactive
CCCCOC(=O)c1ccccc1C(=O)OCCCC | inactive
Oc1ccccc1-c1ccccc1 | inactive
O=C(O)COc1nc(Cl)c(Cl)cc1Cl | inactive
CCCCNC(=O)n1c(NC(=O)OC)nc2ccccc21 | inactive
COc1nc(C)nc(NC(=O)NS(=O)(=O)c2ccccc2Cl)n1 | inactive
